Results on seven compounds are retold here after PubChem BioAssay (NCI).

This is part of a sample that, as a whole, favours compounds with a hit. Of some 83,000 tested, about 20% had one in any assay.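 96-well plates, one dose, 48 hours. Percent growth reported; active if below 10.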 Values without a mark were called inactive. Activity calls are given as the source filed them.

Among the test systems are DU-145 prostate; K-562 leukemia; MALME-3M melanoma; MDA-MB-231 breast; RXF 393 renal; SF-268 CNS; SF-295 CNS; SF-539 CNS; UACC-257 melanoma; M14 melanoma; HCT-15 colon; HT29 colon; SNB-75 CNS; SNB-19 CNS; U251 CNS; PC-3 prostate; SK-MEL-5 melanoma; UACC-62 melanoma; SK-MEL-28 melanoma; LOX IMVI melanoma.
What all share (assay): NCI-60 one-dose screen, 48 h (100 = growth as untreated, 0 = no growth, -100 = all killed)
Details in all cases: 10 µM unless noted

As to `Cc1cccc(Oc2ccc(Nc3ncnc4ccc(NC(=O)CN5CCN(C)CC5)cc34)cc2Cl)c1`, the growth in the experiment on DU-145 prostate was 33.2%; in the experiment with K-562 leukemia it was -6.17% (active); in the experiment on MALME-3M melanoma, -72.6% (active); with MDA-MB-231 breast, -47.2% (active); in the experiment on RXF 393 renal it was -65.6% (active); in the experiment with SF-268 CNS, 42%. The growth in the experiment with SF-295 CNS was 63.9%; with SF-539 CNS, -77.1% (active); in the experiment with UACC-257 melanoma, -66.4% (active); in the experiment on M14 melanoma, -72.7% (active); in the experiment on HCT-15 colon, 5.82% (active); with HT29 colon, -30.1% (active). Moreover, the growth in the experiment on SNB-75 CNS is 80.8%; in the experiment with SNB-19 CNS it was 28.4%; in the experiment with U251 CNS, 9.58% (active); in the experiment with PC-3 prostate, 33.1%; in the experiment on SK-MEL-5 melanoma, -76.7% (active); with UACC-62 melanoma, -27.4% (active). In addition, the growth in the experiment with SK-MEL-28 melanoma is -84.6% (active).
Turning to `Cc1ccc(/C=C/C(=O)c2cccc(OCCCOc3cccc(C(=O)/C=C/c4ccc(C)cc4)c3)c2)cc1`, the growth with DU-145 prostate is 88.9%; in the experiment on K-562 leukemia, 52.9%; in the experiment with MALME-3M melanoma, 98.8%; in the experiment on MDA-MB-231 breast it was 86.8%; in the experiment with RXF 393 renal it was 85.7%; with SF-268 CNS, 79.6%. In addition, the growth in the experiment on SF-295 CNS was 77.4%; in the experiment on SF-539 CNS, 83.8%; in the experiment on UACC-257 melanoma it was 96.4%; in the experiment on M14 melanoma, 73.4%; in the experiment with HCT-15 colon it was 64.4%; in the experiment with HT29 colon it was 51.5%. Moreover, the growth with SNB-75 CNS was 70.2%; with SNB-19 CNS, 77.2%; in the experiment on U251 CNS it was 41%; in the experiment with PC-3 prostate, 72.2%; with SK-MEL-5 melanoma it was 90.2%; with UACC-62 melanoma, 62.9%. For the same compound, the growth in the experiment on LOX IMVI melanoma was 25.5%; in the experiment with SK-MEL-28 melanoma it was 97.7%.
With `COc1cc2c(cc1OCCCCN1CCN(C(=S)SCCC(C#N)(c3ccccc3)c3ccccc3)CC1)N=C[C@@H]1CCCN1C2=O`, the growth in the experiment with DU-145 prostate was -96.7% (active); in the experiment with K-562 leukemia it was -34.3% (active); in the experiment on MALME-3M melanoma it was -79.4% (active); in the experiment with MDA-MB-231 breast it was -23.7% (active); in the experiment with RXF 393 renal, -83.7% (active); in the experiment on SF-268 CNS, -69.9% (active). Besides, the growth in the experiment on SF-295 CNS is -8.56% (active); in the experiment with SF-539 CNS it was -91.3% (active); in the experiment on UACC-257 melanoma it was -11.1% (active); with M14 melanoma, -29.5% (active); in the experiment with HCT-15 colon it was -55.5% (active); in the experiment on HT29 colon, -65.6% (active). For the same compound, the growth with SNB-75 CNS was -82.3% (active); with SNB-19 CNS, -14.5% (active); in the experiment with U251 CNS, -81.9% (active); with PC-3 prostate it was -16.1% (active); in the experiment on SK-MEL-5 melanoma, -98.3% (active); in the experiment with UACC-62 melanoma, -22.7% (active). For the same compound, the growth with LOX IMVI melanoma is -83.2% (active); in the experiment on SK-MEL-28 melanoma, -70.2% (active).
`COc1ccc(-c2nn(-c3ccccc3)cc2/C=C/C(=O)NNC(=O)Nc2ccc(C)cc2)cc1`: the growth was 108% in the experiment on DU-145 prostate; 78.3% with K-562 leukemia; 91.8% in the experiment with MALME-3M melanoma; 83.5% in the experiment with MDA-MB-231 breast; 109% with RXF 393 renal; 102% in the experiment on SF-268 CNS. Further, the growth in the experiment with SF-295 CNS was 99%; with SF-539 CNS it was 101%; in the experiment with UACC-257 melanoma it was 95.7%; with M14 melanoma, 94.1%; in the experiment with HCT-15 colon, 97.1%; with HT29 colon it was 101%. The growth was 96.5% in the experiment on SNB-75 CNS; 88.5% in the experiment with SNB-19 CNS; 94.3% in the experiment with U251 CNS; 89.6% in the experiment with PC-3 prostate; 96.5% in the experiment on SK-MEL-5 melanoma; 89.3% in the experiment on UACC-62 melanoma. In addition, the growth in the experiment with LOX IMVI melanoma was 97.6%; with SK-MEL-28 melanoma, 115%.
Take `CC(=O)c1sc2sc(C(C)=O)c(C)c2c1C`: the growth in the experiment with DU-145 prostate was 111%; with K-562 leukemia it was 95.5%; in the experiment with MALME-3M melanoma, 126%; with MDA-MB-231 breast, 101%; in the experiment with RXF 393 renal, 93%; with SF-268 CNS it was 97.1%. Moreover, the growth in the experiment on SF-295 CNS is 105%; with SF-539 CNS it was 85.1%; in the experiment on UACC-257 melanoma, 81.3%; in the experiment on M14 melanoma, 107%; in the experiment with HCT-15 colon, 105%; in the experiment with HT29 colon, 79.4%. For the same compound, the growth with SNB-75 CNS was 90.6%; with SNB-19 CNS, 105%; in the experiment on PC-3 prostate it was 77.7%; in the experiment on SK-MEL-5 melanoma it was 98.2%; with UACC-62 melanoma, 75%; with LOX IMVI melanoma it was 95.6%. Moreover, the growth in the experiment with SK-MEL-28 melanoma is 100%.
As for `CSC1=Nc2c(c(C)c(-c3ccccc3)n2CCCC(=O)O)C2=NC(=O)C[C@H](C)N12`, the growth with DU-145 prostate was 115%; in the experiment with K-562 leukemia it was 101%; in the experiment on MALME-3M melanoma it was 102%; in the experiment with MDA-MB-231 breast it was 138%; in the experiment on RXF 393 renal it was 106%; in the experiment with SF-268 CNS it was 110%. In addition, the growth in the experiment with SF-295 CNS is 106%; with SF-539 CNS, 85.5%; in the experiment on UACC-257 melanoma, 108%; in the experiment on M14 melanoma, 102%; with HCT-15 colon, 127%; with HT29 colon, 94.1%. Moreover, the growth in the experiment with SNB-75 CNS was 79.7%; with SNB-19 CNS, 101%; in the experiment on U251 CNS, 103%; in the experiment on PC-3 prostate, 97.6%; with SK-MEL-5 melanoma it was 92.4%; in the experiment on UACC-62 melanoma, 107%. Moreover, in the experiment with SK-MEL-28 melanoma, the growth was 105%.
In the case of `COc1ccc(C2=NN(C(C)=O)C(c3cn(-c4ccccc4)nc3-c3ccc(Cl)cc3)C2)cc1` (stereo unspecified), the growth in the experiment on DU-145 prostate was 17.4%; in the experiment on K-562 leukemia, 13.1%; with MALME-3M melanoma, 52%; in the experiment on MDA-MB-231 breast, 17.2%; in the experiment with RXF 393 renal it was -10.5% (active); in the experiment with SF-268 CNS it was 27.2%. In addition, the growth is 42.4% in the experiment with SF-295 CNS; 15.8% with SF-539 CNS; 66.4% with UACC-257 melanoma; 17.2% in the experiment with M14 melanoma; 17.1% in the experiment with HCT-15 colon; -6.18% (active) with HT29 colon. Besides, the growth with SNB-75 CNS is -4.48% (active); with SNB-19 CNS it was 34.2%; in the experiment with PC-3 prostate it was 34.3%; in the experiment with SK-MEL-5 melanoma, 27.1%; in the experiment with UACC-62 melanoma, 20%; in the experiment with LOX IMVI melanoma, 0.526% (active). For the same compound, in the experiment with SK-MEL-28 melanoma, the growth was 56.3%.
